HCV inhibitor – inhibitors of hepatitis C virus infection; Huh7.5.1 HCVcc-Cre infection, luciferase reporter, 44 h; Potency, µM (doses to about 41.8 µM), without a hit: at the highest dose activity change, negative = inhibition, most hits filed as inhibitors; 340,000 tested, 3.4% active; AID 651820; active = well fitted inhibition curve with a large enough effect; inconclusive = small, poorly fitted or top-dose-only effect, or another doubt; inactive = no such curve, though single readings can be large or run the other way; note: potency is the fitted concentration of half-maximal effect
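Infectious HCVcc-Cre (~0.5 moi) was added to cells just after compound, with cells seeded 4 h earlier at 1,000 per well. Luciferase activity after 44 h culture reported infection; substrate was incubated 15 min at room temperature before reading.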
MARV entry inh – Marburg virus entry inhibition; Marburg virus pseudotyped entry inhibition, cell reporter; Potency, µM (doses to about 37.8 µM), for the others: top-dose activity change, negative = inhibition, most hits filed as inhibitors; 300,000 tested, 1.8% active; AID 540276; calls by dose curve; tested in HEK293 cells; note: potency is the fitted concentration of half-maximal effect
HCMV antiviral – inhibitors of human cytomegalovirus. AID 1259415. activity change, negative = inhibition, % at 57.5 µM. 410,000 tested, 4.5% active. HFF cells, HCMV-luciferase reporter, 72 h; active compounds read low; in the data active = activity change below about -60%; inconclusive = no clear call, values can overlap the other calls; inactive = above about -39%
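Two-dose cell screen: HFF monolayers treated with compounds and infected with luciferase-expressing HCMV at 1 PFU/cell, 72 h at 37C, then lysed for luciferase measurement.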
Lassa entry inh – blocks Lassa virus binding to or entry into cells; AID 540256; 300,000 tested, 1.2% active; Potency, µM (titrated, usually from 37.9 µM), for the others: at the top dose activity change, negative = inhibition, usual class: inhibitors; Lassa virus pseudotype entry inhibition, cell reporter; calls by dose curve; tested in HEK293 cells; note: potency is the fitted concentration of half-maximal effect; nearly all actives have a fitted effect of over 50% in size
FMDV antiviral – antivirals against foot and mouth disease virus | FMDV antiviral cell-based qHTS | Potency, µM (doses to about 57.9 µM), for inactives: top-dose activity change, negative = inhibition, hits mostly inhibitors | 410,000 tested, 1.2% active; calls by dose curve; tested in HEK293T cells; note: read-out not given here; potency is the fitted concentration of half-maximal effect; nearly all actives have a fitted effect of over 45% in size
* = called active by the depositor; ? = inconclusive; . = no result given; ! = a repeat was not active; [ ] = remark or other dose. Shown are actives, neighbours in structure and some others; about 7.9% of the full set was active somewhere. % is set by controls: 0 for no effect and ±100 for the full control effect.

SMILES | HCV inhibitor | MARV entry inh | HCMV antiviral | Lassa entry inh | FMDV antiviral
CCCS(=O)(=O)NCc1c(C)ncc2c1CCN(C(=O)c1cccc(C(F)(F)F)c1)C2 | . | . | . | . | -16%
COc1cc(/C=C/C(=O)OCC(=O)N2CCC(Cc3ccccc3)CC2)ccc1O | ? | -9% | -18 | ? | 32µM*
COc1cc(/C=C/C(=O)OCC(=O)N2CCC(C)CC2)ccc1O | -6% | 12% | 3 | 12% | -4%
O=C(Cc1ccccn1)N1CC(=O)N2[C@H](CO)[C@@H](c3ccc(Br)cc3)[C@H]2C1 | . | . | -101* | . | .
CCn1c(-c2nonc2N)nc2c(C#CC(C)(C)O)nc(OC(CN)c3ccccc3)cc21 (stereo not drawn) | . | . | . | 8.9µM* | .
COc1ccc(C(=O)NC(=S)NNC(=O)c2ccccc2O)cc1 | -20% | 13µM* | 39 | -4% | 10%
Cc1ccc(NC(=O)c2cccc(OCc3c(C)noc3C)c2)cc1S(=O)(=O)Nc1ccccc1Cl | ? | -18% | -66* | ? | 32%
CON(C)C(=O)CCN(C(=O)OC(C)(C)C)c1ccccc1 | 14% | . | -37 | . | 0%
COc1cccc(-c2nc(CS(=O)(=O)CC(=O)Nc3c(C)cc(C)cc3C)c(C)o2)c1 | . | -5%[46.1 µM] | -62* | -5%[46.1 µM] | -20%
CCCC(=O)Nc1ccc(Cl)c(NC(=O)c2cccnc2)c1 | 13% | -18% | -31 | 2% | .
Cc1ccc(-n2c(C3CC3c3ccc(Cl)cc3)n[nH]c2=S)cc1 (stereo not drawn) | 6% | 3% | -30 | -7% | 0%
C/C(=N/N1CCN(Cc2cccc3ccccc23)CC1)c1ccco1 | -5% | 13%[46.1 µM] | 21 | 17% | 13%
Cc1ccc(/C=C/C2=NN(Cc3ccc(Cl)c(Cl)c3)C(=O)CC2)cc1 | 11% | 30% | -16 | -15% | -9%
Cc1cccc2cc(CN(C(=O)c3ccc(-c4ccc(F)cc4)cc3)C3CC3)c(N3CCC(O)CC3)nc12 | . | . | . | . | -19%
COc1cccc(-c2nnc(NC(=O)c3ccc4ncsc4c3)o2)c1 | ? | 10µM* | 4 | 1% | 3%
CC(=O)c1cccc(NC(=O)CN2C(=O)c3cccnc3Sc3ccccc32)c1 | . | . | 77 | 1%[46.1 µM] | 8%
CCCCCN=C(N)N/N=C/c1c[nH]c2ccc(OC)cc12 | ? | . | -100* | . | ?
O=[N+]([O-])c1ccc(NCc2ccc3c(c2)OCO3)cc1 | ? | 3%[46.1 µM] | 11 | 15%[46.1 µM] | 15%
CCOc1ccc(C(C)=O)cc1COC(=O)C1=COCCO1 | 10µM* | 16% | 10 | -1% | 2%
c1ccc2oc(-c3csc(N4CCOCC4)n3)cc2c1 | ? | 7.9µM* | -11 | ? | -59%
C/C(=C\C(=O)c1cccnc1)Nc1ccc(C(=O)O)cc1 | 3% | 7% | 27 | 1% | -7%
CS(=O)(=O)c1ccc(-c2cccc3c2OC(CNC(=O)c2ccnc(Cl)c2)C3)cc1 (stereo not drawn) | . | . | . | . | -23%
C=CCN(C)C1=NC(c2ccccc2)C(C(=O)OC)=C(C)N1CCOC (stereo not drawn) | . | 4%[14.2 µM] | . | . | .
N=c1c2c(-c3ccccc3)c(-c3ccccc3)n(Cc3ccco3)c2ncn1CCO | 13µM* | ? | -5 | ? | ?
Cc1nnc(Nc2ccc3c(c2)OCO3)c2ccccc12 | 25% | 27% | -91* | -7% | 40%
SMILES | HCV inhibitor | MARV entry inh | HCMV antiviral | Lassa entry inh | FMDV antiviral
CC(C)c1ccc(NC(=O)CCNS(=O)(=O)c2cc(Br)cnc2N)cc1 | 10% | . | -24 | . | 0%
O=S(=O)(Nc1ccc(-c2ccc(N3CCCC3)nn2)cc1)c1cc(F)ccc1F | . | . | -20 | 10%[46.1 µM] | 13%
O=C(NCc1cccnc1)Nc1ccc(F)cc1F | 3% | 19% | 45 | 9% | 20%
Cc1cnc(N)c2c(=O)oc3ccccc3c12 | 6.3µM* | -3% | 67 | . | 2%
O=C1c2cccc3cccc(c23)C(=O)N1CCN1CCN(CC(O)COc2ccc3ccccc3c2)CC1 (stereo not drawn) | 11µM* | ? | -63* | ? | ?
CCCCCCCCCCCCC/C=C\[C@@H](O)[C@H](CO)NC(C)=O | . | . | . | . | 5%
O=C1NC(Cc2ccc(O)cc2)c2nc3ccc(Br)cc3c(=O)n2-c2cc3ccccc3cc21 (stereo not drawn) | . | . | -94* | . | ?
Cn1c2ccccc2c2cc(/C=N/NC(=O)c3cc(O)cc(O)c3)ccc21 | 0% | ? | -23 | 11%[46.1 µM] | -22%
CCN1C(=O)[C@H]2[C@@H](c3ccc(-c4ccc(OC)cc4)cc3)N[C@@](CC(C)C)(C(=O)OC)[C@H]2C1=O | 2% | . | 1 | . | -24%
CCOc1ccc(NC(=O)CSc2nc(-c3cccc(Cl)c3)nc3c2Cc2c(CO)cnc(C)c2O3)cc1 | . | . | -7 | -9%[46.1 µM] | -13%
COc1ccccc1Cn1ccn(Cc2ccc(C)cc2)c(=O)c1=O | . | . | -31 | -5%[46.1 µM] | 7%
Cc1ccc(C=C(C#N)C(=O)c2ccccc2)cc1 | . | . | -17 | . | 7%
CC1Cc2ccccc2N1C(=O)CN1CCC(n2nnc3cc(C(F)(F)F)ccc32)CC1 (stereo not drawn) | ? | ? | -39 | -30% | 20µM*
Cc1ccc(C[n+]2c(-c3ccc(C)cc3)cc(-c3ccc(C)cc3)cc2-c2ccc(C)cc2)cc1 | 2.2µM* | . | . | . | ?
NC(=S)NN=C1c2ccccc2-c2ccccc21 | 6.3µM* | . | -87* | . | ?
Cc1ccc(C)c(Cn2cnc3c(cnn3C(C)(C)C)c2=O)c1 | ? | ? | ? | 6.3µM* | 0%
CNc1nc(-c2ccc(S(=O)(=O)N3CCCCC3)cc2)cs1 | ? | . | 74 | . | -23%
COc1cc(OC)c(C(=O)Nc2cccnc2)cc1OC | -15% | 2% | 33 | 0% | 1%
Cn1nnnc1SCCCNCc1cc(Br)ccc1OCc1ccccc1 | . | ? | -63* | 10%[46.1 µM] | ?
COCCn1cnc2c1c(=O)n(Cc1ccc(C#N)cc1)c(=O)n2Cc1ccccc1 | 7% | ? | -61* | -16%[46.1 µM] | 1%
Cc1cc(C)c2c(c1)-c1c(ssc1=S)C(C)(C)N2C(=O)CN1C(=O)c2ccccc2C1=O | ? | 4µM* | 10 | -7% | 0%
OC1(c2ccc(Cl)cc2)CN(c2ccccc2)C2=[N+]1CCS2 (stereo not drawn) | 13µM* | ? | 0 | -21% | -30%
COc1ccc(CCN(Cc2nc3ccccc3c(=O)[nH]2)C(=O)c2ccco2)cc1 | 5% | ? | 40 | 1% | -4%
COc1ccc(CNCCC2(Cc3ccccc3)CC(C)N(C)CC2C)cc1OC (stereo not drawn) | 7.9µM* | . | 0 | . | -8%
COc1ccc(C(=O)NCc2nnc(SCC(=O)N3CCCC3)o2)cc1OC | 15% | 20% | 9 | 2% | -15%
CC1(c2ccccc2)NC(=O)N(CC(=O)N2CCN(S(=O)(=O)c3cccc(C(F)(F)F)c3)CC2)C1=O (stereo not drawn) | -1% | -2% | 35 | . | -25%

Screens as filed in PubChem.
